The values that follow come from PubChem BioAssay (NCATS).

Each structure is given as a SMILES string. Records with an inconclusive call do not appear. Entries that show only a call come without a potency. Active and inactive are the calls of the source. The call rests on the fitted dose curve; in most records, active means well fitted inhibition curve with a large enough effect; inconclusive means small, poorly fitted or top-dose-only effect; inactive means no such curve, though single readings can be large or run the other way.
Potency means the concentration at half of the fitted maximal effect.

The experiment can be described thus: qHTS for Inhibitors of the Aldehyde Dehydrogenase Family (ALDH1A2, ALDH1A3, ALDH2, ALDH3A1) (AID 2061307). Further: nearly all actives have a fitted effect of over 50% in size. On potency: test system not described further here. The following applies: ALDH inhibition qHTS; series mostly up to 50.3 µM. (In qHTS, concentration-response curves come from the screen itself.)
For `COc1ccc(C2CC(=O)Nc3nc(N4CCCCC4)sc32)c(OC)c1` (configuration not stated), the Potency result is “inactive”.

`O=S(=O)(Nc1ccccc1F)c1cccc(NC(=S)NCCN2CCOCC2)c1`: the Potency result is “inactive”.

As to `O=C(Nc1nnc(C(F)(F)F)s1)c1ccc(Cl)cc1`, the Potency entry is “inactive”.

Regarding `COc1cc(O)c(C(CC(=O)N2CC(C)CC(C)C2)c2cccc(OC(C)C)c2)c(OC)c1` (configuration not stated), the Potency is 12.7 µM (active).

With `CCc1ccc(NC(=O)c2cc3c(=O)n(Cc4cccnc4)ccc3nc2C)cc1`, the Potency result is “inactive”.

In the case of `CCN1CCN(C2c3ccccc3-c3ccc(Br)cc32)CC1` (configuration not stated), the Potency entry is “inactive”.

In the case of `CC(=O)N1CCC(Nc2ncnc3scc(-c4ccccc4)c23)CC1`, the Potency was 6.31 µM (active).

`Cc1c(P(=S)(c2ccccc2)c2ccccc2)[n+]2ccccc2n1C/C=C/c1ccc(C(F)(F)F)cc1`: the Potency is 7.94 µM (active).

Regarding `O=C(c1ccco1)N1CCN(Cc2nc3ccccc3c(=O)n2-c2ccccc2Oc2ccccc2)CC1`, the Potency result was “inactive”.

As for `CS(=O)(=O)c1nc(-c2ccc(Br)cc2)cs1`, the Potency entry was “inactive”.

Consider `COc1ccc(-n2ccc(C(=O)Nc3cccnc3OC)n2)cc1`, for which the Potency entry is “inactive”.

As for `O=Cc1ccc(Sc2ccccn2)o1`, the Potency entry is “inactive”.

Take `CSCc1cccc(C(=O)Nc2cccnc2)c1`: the Potency result is “inactive”.

For `O=C(O)c1cccc(COc2cccc([N+](=O)[O-])c2)c1`, the Potency is 0.269 µM (active).

With `COCCn1cc(NC(=O)CSC(C)C)ccc1=O`, the Potency result was “inactive”.

In the case of `O=C(NC1CCCc2c1cnn2-c1ccc(OCCOCCOCCNCCc2cn(-c3cc4ccc(O)cc4oc3=O)nn2)cc1)c1ccccn1` (configuration not stated), the Potency entry was “inactive”.

In the case of `COCCN(CC(=O)Nc1cccc(C)c1C)C(=O)c1cc2c(s1)CCC2`, the Potency entry is “inactive”.
